Bioassay records as filed in PubChem BioAssay.
Compounds with a hit are over-represented: about 2.2% of the library has one in this group of screens.
MITF TRPM1 inh – reduces MITF-dependent TRPM1 promoter luciferase signal; SK-MEL-5 TRPM1 promoter luciferase, 24 h; inhibition, % at 12.5 µM; AID 488899; 0.83% of 330,000 active;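 active = mean inhibition across replicates of 60% or more, whatever share of single replicates reaches that level; inconclusive = some that reach 60%, reason not given; inactive = mean inhibition across replicates below 60%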
PAX8 inh HTS – PAX8 transcriptional activity inhibition; RMG-I TPO-luciferase reporter, SteadyGlo, 24 h; inhibition, % at 12.6 µM; AID 652154; 1.2% of 360,000 active;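 active = mean replicate inhibition at least 60% with every replicate also reaching 60%; inconclusive = only one of the two criteria is met; inactive = mean below 60% and not all replicates reaching 60%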;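 note: luciferase light reporting Pax8 driven TPO promoter activity; plate controls were median of neutral control wells for no effect and mitoxantrone controls for full effect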
LMP1 NFkB inh – Epstein-Barr LMP1 NF-kappaB reporter inhibition; 0.69% of 350,000 active; inhibition, % at 12.5 µM; LMP1-induced NF-kappaB luciferase reporter cells, luminescence; AID 504558; in the data active = inhibition above about 41%; inconclusive = no clear call, values can overlap the other calls;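 note: 0% = neutral control wells and 100% = reference inhibitor control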
PGC1a acetyl inh – lowers PGC1a acetylation signal in U2OS cells; 0.17% of 350,000 active; inhibition, % at 15.6 µM; AID 651687; AlphaScreen anti-acetyl-lysine; with virally co-expressed GCN5 acetyltransferase;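 active = every replicate shows inhibition of at least 40%; inconclusive = mean inhibition at least 40% but some replicate below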;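 note: 0% = neutral control wells and 100% = positive control wells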
EWS-Fli inh – EWS/Fli transcriptional activity inhibition | A673 NR0B1-luciferase reporter, viability-normalised | AID 651661 | inhibition, % at 12.6 µM | 0.67% of 350,000 active;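 active = mean inhibition of at least 50% after viability correction, with every replicate also passing that limit; inconclusive = mean reaches 50% but only one of two replicates passes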;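 note: firefly luciferase signal divided by Alamar Blue viability fluorescence both relative to DMSO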
LGR2 inh – blocks bursicon-induced cAMP signaling via Drosophila LGR2; HEK293 LGR2, CRE-luciferase, bursicon-stimulated, 4 h; inhibition, % at 9.99 µM; 0.35% of 380,000 active; AID 720647;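 active = drop in luminescence signal, shown as inhibition above about 50% in the replicate tests, limit read from the data, passing the limit was not always enough; inconclusive = probably only some replicates passing the limit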;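 note: agonist challenge used bursicon conditioned medium at about half maximal strength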
The depositor's hits bear a star; ? = inconclusive; . = not tested or not shown; ! = a repeat was not active.

SMILES	MITF TRPM1 inh	PAX8 inh HTS	LMP1 NFkB inh	PGC1a acetyl inh	EWS-Fli inh	LGR2 inh
c1cc2c(cc1C1=NNC(=NC3CC3)SC1)OCCO2	95*	96*	84*	.	79*	55*
C[C@@H]1CN([C@@H](C)CO)C(=O)c2c(c3ccccc3n2C)-c2ccccc2CO[C@@H]1CN(C)S(=O)(=O)c1ccc(Cl)cc1	.	.	.	-17	14	-5
O=S(=O)(NCC[C@H]1CC[C@H](NS(=O)(=O)c2cccc(F)c2)[C@@H](CO)O1)c1cccc(F)c1	.	0	.	7	9	2
COc1cc2cc(C(=O)N3CCN(c4ccccc4OC)CC3)[nH]c2cc1OC	7	8	53*	-6	8	25
CC(C)(C)c1ccc(C(=O)O/N=C(\N)c2ccccn2)cc1	78*	70*	74*	-9	75*	102*
CN(C)CC(=O)N1[C@@H](CO)[C@@H](c2ccccc2)C12CN(Cc1cc(F)ccc1F)C2	.	4	.	18	-2	-19
O=C(C[C@@H]1CC[C@H]2[C@@H](COC[C@@H](O)CN2S(=O)(=O)c2ccccc2)O1)N1CCOCC1	.	3	.	-10	-7	-3
Cc1ccccc1N1C(=O)c2cccc([N+](=O)[O-])c2C1=O	-15	1	-7	.	1	10
C[C@H]1CCCCO[C@H](CN(C)Cc2ccc(C(F)(F)F)cc2)[C@@H](C)CN([C@@H](C)CO)C(=O)c2cc(NS(=O)(=O)c3ccc(Cl)cc3)ccc2O1	.	93*	.	2	14	18
C/C(=N\NC(=O)c1cccc(Br)c1)c1ccccn1	58	12	71*	.	-15	-9
COc1ccc(S(=O)(=O)N(C)C[C@@H]2OCCCC[C@H](C)Oc3ccc(NC(=O)NC4CCCCC4)cc3C(=O)N([C@@H](C)CO)C[C@@H]2C)cc1	.	66*	.	-2	13	-10
Cc1noc(C)c1S(=O)(=O)N(C)C[C@H]1Oc2ccc(N(C)C)cc2CC(=O)N([C@H](C)CO)C[C@H]1C	.	-10	.	6	-2	4
Cc1cc(=O)oc2ccc(OC(=O)CN3C(=O)c4cccc([N+](=O)[O-])c4C3=O)cc12	-6	147*	0	.	4	.
O=C1/C(=C/c2cccc([N+](=O)[O-])c2)CCc2ccccc21	-6	-21	-5	-10	.	-3
Cc1cc(C)c(C(=O)/C=C/c2ccc3c(c2)OCO3)c(=O)[nH]1	14	-2	34	3	-2	10
Cc1cccc(C)c1Nc1nc2ccccc2o1	5	5	64*	.	-3	.
COc1ccc(NC(=O)Cc2ccc(Cl)c(Cl)c2)cn1	5	-7	-5	.	-1	14
CCOc1ccc(CN2C(=O)c3ccccc3C2=O)cc1C(=O)Nc1nnc(SCC)s1	-2	-5	10	.	7	2
C[C@@H]1CCCCO[C@H](CN(C)C(=O)NC2CCCCC2)[C@@H](C)CN([C@@H](C)CO)C(=O)c2cc(NC(=O)Nc3ccc(C(F)(F)F)cc3)ccc2O1	.	93*	.	8	9	18
O=C(N/N=C/c1ccc([N+](=O)[O-])s1)c1ccccc1	105*	20	17	-13	63*	16
OC(c1ccccc1)(c1ccccc1)C1CCN(CCCOc2ccc(C(F)(F)F)cc2)CC1	.	27	.	.	18	107*
COc1cc([N+](=O)[O-])ccc1-c1ccc(/C=C2\C(=O)ON=C2c2ccccc2)o1	90*	-28	17	0	38	-3
COC(=O)[C@@H]1[C@@H](CO)[C@@H]2Cn3c(ccc(-c4cccc(F)c4)c3=O)[C@@H]2N1CC1CCCC1	.	64*	.	-7	6	6
C[C@@H]1C2CC(C/C2=N\NC(=O)c2ccncc2)C1(C)C (some centres undefined)	0	-2	72*	.	.	14
CCCC(=O)Nc1ccc2c(c1)C(=O)N(C)[C@H]1CC[C@@H](CC(=O)Nc3ccccc3)O[C@H]1CO2	.	8	.	3	-6	-3
SMILES	MITF TRPM1 inh	PAX8 inh HTS	LMP1 NFkB inh	PGC1a acetyl inh	EWS-Fli inh	LGR2 inh
CS(=O)(=O)c1ncc(Cl)c(C(=O)Nc2ccc(N3CCOCC3)cc2)n1	92*	.	35	-81	.	.
Cc1cc(Nc2ccc3c(c2)OCCO3)c2ccccc2n1	2	88*	3	.	-8	6
N#C[C@H]1[C@H](c2ccccc2-c2cccc(F)c2)[C@@H](CO)N1C(=O)NC1CCCC1	.	.	.	.	4	19
CCOC(=O)C1=Nc2ccccc2C1=[N+]=[N-]	53	.	35	45*	.	.
CC(C)C#Cc1ccc([C@@H]2[C@@H](CO)N3C(=O)CN(C(=O)NC4CCCC4)C[C@H]23)cc1	.	10	.	-10	-5	-5
O=C(Cn1nc(CNc2ccc(Br)cc2)[n+]2c1CCCCC2)c1ccc([N+](=O)[O-])cc1	1	71*	1	.	12	.
CC(=O)Nc1cc(C(=O)O)ccc1S(=O)(=O)c1ccc(C)cc1	1	.	-5	-9	.	.
CCCNC(=O)N1C[C@@H](C)[C@@H](OC)CN(C)C(=O)c2cc(NC(=O)C3CCC3)ccc2OC[C@H]1C	.	.	.	-12	-3	13
C[C@@H]1CN([C@@H](C)CO)C(=O)c2cccc(NS(=O)(=O)c3cn(C)cn3)c2O[C@H]1CN(C)C(=O)NC1CCCCC1	.	.	.	12	-4	0
CCCCCC(=O)N1CCN(c2ccc(C(C)=O)cc2F)CC1	6	-7	77*	-23	0	-8
CC(C)c1ccc(-n2cccc2/C=C2/C(=N)N3C=CSC3=NC2=O)cc1	0	28	2	.	-7	53*
Cc1cc(=O)[nH]c(N/N=C/c2ccccc2Cl)n1	-38	-20	-5	4	-34	5
C[C@H]1CCCCO[C@@H](CN(C)CC2CCCCC2)[C@@H](C)CN([C@@H](C)CO)C(=O)c2cc(NS(=O)(=O)c3ccccc3)ccc2O1	.	25	.	-20	13	-5
COc1ccc(Nc2nc3[nH]c(=O)cc(O)c3s2)cc1	2	27	-72	.	-3	17
CCCCCc1ccc(OCCCC[n+]2ccc(C)cc2)c(CCCCC)c1	101*	74*	20	2	33	54*
COc1ccc(NC(=O)c2ccccn2)cc1OC	-44	-145	3	.	.	18
CCOC(=O)/C(=C/C=C1\Sc2cc(C)c(C)cc2N1CC)C(C)=O	11	17	2	-3	3	21
C[C@@H]1CCCCO[C@H](CN(C)Cc2ccc(C(F)(F)F)cc2)[C@@H](C)CN([C@H](C)CO)C(=O)c2cc(NS(=O)(=O)c3ccc(F)cc3)ccc2O1	.	-3	.	-10	-9	1
CCCC(=O)Nc1ccc2c(c1)C(=O)N(C)[C@@H]1CC[C@H](CC(=O)N3CCc4ccccc4C3)O[C@H]1CO2	.	31	.	-9	4	8
